HCMV antiviral – human cytomegalovirus inhibition. HFF cells, HCMV-luciferase reporter, 72 h; active compounds read low. AID 1259415. 410,000 tested, 4.5% active. activity change, negative = inhibition, % at 57.5 µM; in the data active means activity change below about -60%; inconclusive means no clear call, values can overlap the other calls; inactive means above about -39%
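Luciferase read-out from HCMV-luciferase-infected HFFs (MOI 1 PFU/cell) 72 h post infection at 37C; compounds added after 16 h cell attachment; activity normalized between buffer-only basal and Salinomycin (10uM) inhibitor controls.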
Pf growth 48h – P. falciparum growth inhibition at 48 hours (one generation) | P. falciparum luciferase growth in erythrocytes, 48 h | Potency, µM (doses to about 28.7 µM), usual class: inhibitors | 310,000 tested, 5.9% active
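Compounds are pin-transferred into medium, infected erythrocytes (2% hematocrit, 0.1% parasitemia final) are added, and plates sit one parasite generation at 37 C in 5% CO2. Detection reagent is then added and luminescence measured.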
CHX counter – counter-screen for Shiga toxin inhibitors: cycloheximide protein synthesis inhibition; AID 2314; max response, %; cell reporter, cycloheximide protein synthesis inhibition counterscreen; 300,000 tested, 12% active; in the data active means max response mostly above about 13%, no sharp cut-off; inactive means mostly below about 14%; further: read at 38.3 µM for the half of the compounds with a filed dose
Shiga inhibitor – inhibitors of Shiga toxin in Vero cells; inhibition, % at 38.7 µM; 290,000 tested, 9.2% active; Vero cells, Shiga toxin protein synthesis inhibition reporter; in the data active means inhibition mostly above about 28%, no sharp cut-off; inactive means mostly below about 43%
Pf growth 96h – inhibits malaria parasite growth, 96 h | P. falciparum luciferase reporter growth, 96 h | Potency, µM (series often up to 28.7 µM), usual class: inhibitors | 320,000 tested, 6.9% active
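Delayed-death screen, second-generation endpoint: infected erythrocytes, 2% hematocrit, 0.05% parasitemia final; 96 hours at 37 C, 5% CO2; luciferase detection reagent; luminescence decrease equals reduced growth.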
Numbers stand for hits; n = inactive; u = inconclusive; x = no result shown; + = active, no number; [ ] = dose if it differs, or a comment. Rows were chosen to be rich in hits. Some 20% of all compounds tested hit in one or more screens of this group. Unless noted, the call rests on the fitted dose curve; in most records, active means well fitted inhibition curve with a large enough effect; inconclusive means small, poorly fitted or top-dose-only effect, or another doubt; inactive means no such curve, though single readings can be large or run the other way.

SMILES	HCMV antiviral	Pf growth 48h	CHX counter	Shiga inhibitor	Pf growth 96h
CCOC(=O)c1nc2ccccc2s1	n	n	27	61	n
O=C(CSc1nnc(NC(=O)c2ccccc2F)s1)NCC1CCCO1 (stereo not given)	n	n	17	19	n
Cc1ccc(C(=O)NCCc2ccc(S(N)(=O)=O)cc2)o1	n	n	n	n	n
COCCNC(=O)C1(C)CCN(C(=O)c2cccc(C)c2C)C1 (stereo not given)	n	x	x	x	x
Cc1ccc(-c2ccc(=O)n(CC(=O)NCCc3ccccc3)n2)cc1	n	x	x	x	x
Nc1nc(CSC(=S)N2CCN(c3ccccc3)CC2)nc(Nc2ccc(F)cc2)n1	n	u	n	n	12µM
COc1ccc(NC(=O)CSc2oc(-c3ccc(C)cc3)nc2S(=O)(=O)c2ccc(C)cc2)c(OC)c1	n	x	x	x	x
CCOc1cc(C(=O)Nc2ccncc2)cc(OCC)c1OCC	n	5.2µM	n	n	u
COc1cccc(C2=CC(=O)C[C@H](c3ccc(Cl)cc3)C2)c1OC	n	u	x	x	n
CC(C)CCc1noc(CN(CC2CCC2)CC2CCCO2)n1 (stereo not given)	n	u	n	n	n
CCCCN(C(=O)c1oc2ccc(OCC)cc2c1C)c1c(N)n(CC(C)C)c(=O)[nH]c1=O	n	u	x	x	u
O=C(CCC(=O)N1CCN(c2ccccn2)CC1)c1cccs1	n	x	x	x	x
CN1C(=O)C(=Cc2ccc(N3CCOCC3)o2)C(=O)N(C)C1=O	n	n	n	n	n
COc1cccc(NC(=O)c2ccc(-n3cnnn3)cc2)c1	u	n	n	n	4.1µM
Cc1ccc(NC(=O)c2ccc(S(=O)(=O)N3CCCC3)cc2)cc1	n	x	x	x	x
CCOC(=O)Cn1nc(C)n(-c2ccc(Br)cc2)c1=O	u	n	n	n	n
COc1cccc(N2C(N)=NC(N)=NC2(C)C)c1	-67	0.13µM	n	n	n
COc1ccc2c(c1OC)C(=O)N1N=C(c3ccc(Br)cc3)CC21 (stereo not given)	x	u	n	n	n
CN1CCOC(c2ccccc2)c2ccccc2C1 (stereo not given)	n	n	n	n	10µM
COc1ccc(C(CNC(=O)Cc2ccc(-c3ccccc3)cc2)N(C)C)cc1 (stereo not given)	n	u	n	n	u
S=c1[nH]c(-c2ccc(Br)cc2)cn1CCc1ccccc1	n	u	n	n	13µM
Cn1c(=O)cc(OCCCC(=O)Nc2cccc(Cl)c2)c2ccccc21	n	x	x	x	x
O=S1(=O)CC(N2CCCC2)CN1Cc1cn(Cc2ccccc2)nn1 (stereo not given)	n	x	x	x	x
O=C(NC1CCCCC1)C(=O)N(Cc1cccnc1)C(C(=O)NCc1ccco1)c1ccccc1 (stereo not given)	x	n	n	n	5.2µM
O=C(COC(=O)c1ccccc1NC(=O)c1ccco1)Nc1ccc2c(c1)OCO2	u	n	16.8	n	n
SMILES	HCMV antiviral	Pf growth 48h	CHX counter	Shiga inhibitor	Pf growth 96h
Cc1nnc(SCC(=O)NC2CC2)s1	n	n	n	n	13µM
c1ccc(SCc2nc(-c3ccccn3)no2)cc1	n	n	58	40	n[5.75 µM]
Cc1cccc(C(C)C)c1NC(=O)COC(=O)c1cccc(S(=O)(=O)N2CCc3ccccc3C2)c1	-79	n	n	n	n
Cc1cccc(Nc2ccccc2)c1	n	n	n	n	n
CC(=O)N1CCN(CC(=O)Nc2ccccc2Sc2ccc(Cl)cc2)CC1	-71	u	n	n	u
O=C(CCCC[C@@H]1SC[C@H]2NC(=O)N[C@H]12)Nc1ccc(C(=O)O)cc1	x	x	n	n	x
CC1CCN(S(=O)(=O)c2ccc3c(ccn3CC(=O)NCc3ccc(N(C)C)cc3)c2)CC1	n	x	x	x	x
Nc1nnc(SCc2coc(-c3ccc(Cl)cc3)n2)s1	n	n	39	64	x
Cc1nc2ccccc2c(=O)n1NC(=O)COc1ccccc1	n	n	n	n	x
O=C1CCCN1CC1CCCN(Cc2nc(COc3ccccc3)no2)C1 (stereo not given)	n	n	n	n	14.7µM
O=C(O)CSc1nnc(-c2ccc(Cl)cc2Cl)n1-c1ccc(Cl)cc1	n	n	n	x	n
COc1ccc(C(CNC(=O)c2c(C)nn(Cc3ccc(C)cc3)c2Cl)N2CCOCC2)cc1 (stereo not given)	n	10µM	x	x	u
O=C(NCc1ccccc1)c1csc(-c2cccnc2)n1	n	9.3µM	n	n	n
COc1ccc(Nc2nccc3[nH]c(-c4cccc(F)c4)cc23)cc1OC	n	x	x	x	x
Cc1nn(-c2ccc(N3CCCCC3)nn2)c(C)c1CCC(=O)Nc1ccc(F)c(F)c1	n	n	59.8	102.6	n
Cc1ccc(C)c(S(=O)(=O)NCC(=O)Nc2ccc3c(c2)OCO3)c1	n	n	n	n	n
Clc1cccc(CSc2ncn(-c3ccccc3)n2)c1	n	n	23	35	n
CCCc1ccc(OCc2ccc(C(=O)Nc3ccccc3C(=O)OC)o2)cc1	n	x	x	x	x
C=CCN1C=C2C(=O)C(C)(OC(=O)C3CCCC3)C(=O)C=C2C=C1c1ccsc1 (stereo not given)	n	u	n	n	u
c1ccc(-c2nc(-c3cccnc3)cs2)cc1	n	u	46	52	u
Cc1cc(=O)n(CC(=O)NCCC(C)C)c2c1c(C)nn2C	n	x	x	x	x
O=C(CNC(=O)c1ccccc1)NCC(c1ccco1)N1CCCC1 (stereo not given)	n	x	x	x	x
C=CCOC(=O)c1sc(NC(=O)c2ccc(OC)cc2)nc1C	n	n	16	n	n
C[C@]12CC[C@H]3C(=CCc4cc(O)ccc43)[C@@H]1CCC2=O	n	u	15.5	n	u
Nc1cc(-c2ccc(Br)cc2)[nH]n1	u	n	11.4	n	1.85µM
SMILES	HCMV antiviral	Pf growth 48h	CHX counter	Shiga inhibitor	Pf growth 96h
COc1ccc(/C=C/C(=O)c2ccc(Cl)cc2)c(OC)c1	n	n	43	80	n
Cc1[nH]c2ccccc2c1/C=N/Nc1cccc(C(=O)O)c1	n	n	61.4	128.1	n
Cc1[nH]c2ccccc2c1/C=N/NC(=O)c1cc(-c2ccncc2)nc2ccccc12	n	u	n	n	6.57µM
COc1ccc(/C=N/NC(=O)c2cc(-c3ccccc3OC(C)C)nc3ccccc23)cc1CN1CCOCC1	n	n	n	n	n
COCC(C)n1c(SCC(=O)NNC(=O)c2ccc(F)cc2)nc2ccccc2c1=O (stereo not given)	n	n	n	n	u
C=CCNC(=S)Nc1c(C(=O)OC)[nH]c2cc(OC)ccc12	n	n	19	n	n
Brc1ccccc1C1CC(c2ccccc2)=Nc2ccccc2N1 (stereo not given)	n	n	96.7	90.5	n
O=C(C1CCCO1)N1CCN(C(=S)Nc2cc(F)cc(F)c2)CC1 (stereo not given)	n	n	n	n	n
CC#CCN(Cc1ccco1)C(=O)c1ccc(OC2CCN(Cc3ccccn3)CC2)cc1	n	u	n	n	n
O=C1CCC(=O)N(O)CCCCCNC(=O)CCC(=O)N(O)CCCCNC(=O)CCC(=O)N(O)CCCCCN1	n	n	n	n	u
CC1=C(C(=O)Nc2cc(C)cc(C)c2)C2(CCCCC2)OC1=O	n	x	x	x	x
CCOc1ccccc1-c1ccc(C(=O)NCc2ccccc2)o1	n	u	n	n	7.4µM
Cc1ccc(-c2nnc(COC(=O)c3cccs3)o2)cc1	n	n	54	80	n
